High-throughput results deposited in PubChem by National Center for Advancing Translational Sciences (NCATS).
FBPA coupling cs: inhibits coupling enzyme system, counter-screen for aldolase hits | coupling enzyme system counterscreen, AmpLite Red fluorescence | activity change, negative = inhibition, % at 58.2 µM, hits read low | 0.67% of 290,000 active; in the data active means activity change below about -30%
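Counterscreen lacking aldolase: glyceraldehyde-3-phosphate coupling-enzyme reagent preincubated 10 min at RT with compound (at 57.5 uM final), then substrate/coupling system with AmpLite Red added; fluorescence read at 525/598 nm after 20 min RT.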
Sfp inh: blocks B. subtilis Sfp PPTase activity | Q9F4F7 | Biochemical Sfp PPTase activity, qHTS | Potency, µM, inactives show largest response in the series, negative = inhibition, actives largely listed as inhibitors | 3.5% of 310,000 active | AID 1490;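 further: the enzyme is Sfp with the accession as filed and its product quenches rhodamine fluorescence; potency means the concentration at half of the fitted maximal effect; 0% = enzyme reaction without inhibitor and -100% = no enzyme wells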
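Fluorescence-quenching assay: 15 nM Sfp-PPTase preincubated 15 min at room temperature with compound, then 5 uM rhodamine-CoA and 12.5 uM BHQ-2-labelled YbbR peptide added. Fluorescence (ex 525/em 598 nm) read at start and after 30 min; difference gives rate.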
Tau fibril ThT: blocks human tau fibril formation measured by thioflavin T; P10636; recombinant tau K18 P301L, heparin-induced fibrillization, ThT fluorescence; Potency, µM (highest dose often 57.4 µM), without a hit: top-dose activity, negative = inhibition, most hits filed as inhibitors; 2.1% of 270,000 active; further: potency means the concentration at half of the fitted maximal effect; nearly all actives have a fitted effect of over 55% in size
Target sequence (P10636 561-689 P618L limits assumed): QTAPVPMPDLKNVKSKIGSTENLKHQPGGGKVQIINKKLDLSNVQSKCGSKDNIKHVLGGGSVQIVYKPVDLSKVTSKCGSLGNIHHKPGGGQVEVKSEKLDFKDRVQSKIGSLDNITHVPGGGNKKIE
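Recombinant human tau K18 fragment […] carrying P301L, 15 uM unlabeled plus 0.24 uM Alexa 594-labeled, was fibrillized with 20 uM heparin in 100 mM sodium acetate pH 7 for 6 hr at 37 C; 30 uM ThT fluorescence read after 1 hr.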
Tau fibril FP: tau fibrillization inhibition (FP); P10636; K18 P301L tau heparin fibrillization, Alexa594 FP, 6 h; Potency, µM (top dose mostly 57.7 µM), for inactives: at the top dose activity, negative = inhibition, actives largely listed as inhibitors; 0.39% of 280,000 active; further: potency means the concentration at half of the fitted maximal effect; nearly all actives have a fitted effect of over 55% in size
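Compound effects on tau fibrillization are measured by Alexa 594 fluorescence polarization (ex 555, em 632 nm). K18 P301L tau is used at 15 uM with 0.24 uM labeled tracer, and 20 uM heparin induces aggregation over 6 hr at 37 C.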
Tau fluor counter: counter-screen for tau fibril formation inhibitors; 0.93% of 280,000 active; tau K18 P301L (four-repeat tau fragment) Alexa594 fluorescence, heparin fibrillization; Potency, µM (titrated, usually from 57.7 µM), for inactives: at the highest dose activity change, negative = decrease; further: potency means the concentration at half of the fitted maximal effect; nearly all actives have a fitted effect of over 55% in size
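Human K18 P301L tau (15 uM unlabeled plus 0.24 uM Alexa 594-labeled, final) in 100 mM sodium acetate pH 7 was mixed with compound and 20 uM heparin and incubated 6 hr at 37 C.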
* marks the source's active call; other numbers are inactive results; u = inconclusive; x = no result shown; [ ] = remark or other dose. Most compounds without a hit are left out; they make up all but 5.2% or so of the library. Unless noted, the call rests on the fitted dose curve; in most records, active means well fitted curve in the direction sought with a large enough effect; inconclusive means small, poorly fitted or top-dose-only effect, or another doubt; inactive means no such curve, though single readings can be large; an effect the other way counts as inactive or inconclusive. Unless noted, on the % scale 0 is the no-effect control and ±100 the full control effect.

SMILES | FBPA coupling cs | Sfp inh | Tau fibril ThT | Tau fibril FP | Tau fluor counter
CCc1nnc2c(NCc3ccccc3OC)nc3ccccc3n12 | x | x | 5% | -1% | -8%
CC(=O)c1ccc(NC(=O)c2cccc(NC(=O)N3CCSc4ncccc43)c2)cc1 | x | x | 17% | u | 7%
Cc1cccn2c(=O)cc(COc3ccc(NC(=O)c4cccc(F)c4)cc3)nc12 | x | x | -4% | -4% | -2%
c1csc(CNc2ccc3c(c2)OCCO3)c1 | -31* | -6% | u | 0% | -15%
CCn1c(C)c(CS(=O)(=O)c2ccccc2)[nH]c1=O | 0 | 25µM* | u | u | -18%
CCOc1cc(CNCCO)cc(Br)c1OCc1ccccc1Cl | 1 | -9% | -7% | -6% | -25%
O=C(COCc1cc(-c2ccc3c(c2)OCO3)on1)NCc1ccccc1Cl | x | x | u | 6% | -19%
O=C1OC(c2ccc(Cl)cc2)=N/C1=C\C=C\c1ccco1 | 1 | 45µM* | u | -15% | -13%
COc1cc(NC(=O)CCc2c(C)nc3nc(-c4cc(OC)cc(OC)c4)nn3c2C)cc(OC)c1 | x | x | u | -12% | u
COc1cc(/C=N/N=C(N)N)ccc1OCc1ccccc1Cl | 0 | 25µM* | -8% | -13% | u
CNS(=O)(=O)c1ccc2c3c(cccc13)C(=O)N2 | -1 | 3% | x | x | x
Nc1nn2cc(-c3ccc(Br)cc3)nc2c2ccccc12 | 0 | -14% | x | u | u
O=C1NC(c2cccs2)Nc2sc3c(c21)CCCC3 (stereo not given) | -9 | 45µM* | 2.5µM* | u | u
O=c1[nH]nc(Cc2ccccc2)c2ccccc12 | -2 | 9% | -8% | -5% | -12%
S=c1[nH]nc(-c2ccco2)n1/N=C/c1ccccn1 | -4 | 79µM* | -8% | -8% | -6%
CCc1cc(SC#N)cc(C)c1N | 0 | 1% | 14µM* | u | -24%
CCCCN(CC)C(=O)CSc1nc2n[nH]c(C)c2c(=N)n1-c1ccc(CC)cc1 | x | x | u | 15% | -17%
Cc1cc(-c2n[nH]c(=S)n2Cc2ccco2)nn1C | 4 | -7% | -8% | -10% | -6%
COc1cc(/C=C2/SC(=S)N(Cc3ccccc3)C2=O)ccc1O | 1 | -7% | x | x | x
Cc1cccc(N2CSC3=C(C#N)C(c4ccc(C)o4)CC(=O)N3C2)c1 (stereo not given) | -18 | 2.8µM* | 14µM* | u | -27%
O=C(N=Nc1c(O)n(Cc2ccccc2)c2ccccc12)c1ccc(O)cc1 | -2 | 8% | 14µM* | -10% | u
Nc1[nH]n(-c2ccccc2)c(=O)c1N=Nc1ccc2c(c1)OCCO2 | -5 | -1% | 6.3µM* | -12% | 11µM*[quencher]
OCCN=c1cc(-c2ccccc2)oc2ccc(Cl)cc12 | x | 89µM* | 0% | -8% | -7%
C=CCN1c2ccccc2[C@]23C[C@@H](C(=O)OC)N(C(=O)COCc4ccccc4)C2=NC(C(=O)OC)=C(C(=O)OC)[C@H]13 | 1 | u | -4%[11.5 µM] | -8%[11.6 µM] | -5%[11.6 µM]
COc1ccc(OC)c(NC(=O)Cn2c(=O)c3cccn3c3ccccc32)c1 | x | x | u | 3.2µM* | u
N[C@H](C(=O)O)C1C(C(=O)O)C1C(=O)O (stereo not given in full) | x | 50µM* | 8% | -1% | 3%
C/C(=N\Nc1ccc(S(N)(=O)=O)cc1[N+](=O)[O-])c1ccc2c(c1)OCO2 | 2 | 9% | 3.5µM* | -1% | u
CN1C=CC=C/C1=C1\SC(=S)N(C2CCCCC2)C1=O | 2 | -18% | u | 4% | -24%
CC[C@H](C)[C@H](NC(=O)[C@H](Cc1ccc(O)cc1)NC(=O)[C@@H](NC(=O)[C@H](CCCN=C(N)N)NC(=O)[C@@H](N)CC(=O)O)C(C)C)C(=O)N[C@@H](Cc1cnc[nH]1)C(=O)N1CCC[C@H]1C(=O)N[C@@H](Cc1ccccc1)C(=O)N[C@@H](Cc1cnc[nH]1)C(=O)N[C@@H](CC(C)C)C(=O)O | 2 | -22% | x | x | x
COc1cc(-c2onc3ccc(Br)cc23)cc(OC)c1OC | -7 | 50µM* | u | -8% | -29%
